From ChEMBL document CHEMBL3988442, “University of Dundee, Small-Polar-MMV Screening Library” (2021)
Hit rate of the full screen: of about 48,000 compounds, about 13,000 (27%) showed an effect of 50% or more. This is one part of the list.

What follows are compounds tested on Wolbachia pipientis (assay: Anti-Wolbachia Cell-Based Screen). Conditions: 5 µM.
Format: functional
Set-up: scale not given: in the data most compounds retested in dose-response had high values

Row | SMILES | Percent Effect
1 | Cc1cnc(N2CCC3(CC2)CN(Cc2cccs2)CCO3)nc1.O=C(O)C(F)(F)F.O=C(O)C(F)(F)F | 102.1%
2 | CCc1nnc(CN(C)C(=O)CN2CC(c3ccccc3)CC2=O)o1 (centres undefined) | 5.104%
3 | O[C@@]1(CNCCCNc2cccnc2)CCCN2CCCC[C@@H]21 | 3.199%
4 | O=C(O)C(F)(F)F.O=C(O)C(F)(F)F.c1cncc(OC[C@]23COC[C@H]2CN(C2CCC2)C3)c1 | 103%
5 | Cl.O=C(C1CC1)N1CCOC2(CCNCC2)C1 | 99.53%
6 | CC(C)NC(=O)N1CCOC2(CNC2)C1 | 2.797%
7 | COCCN1C[C@H]2CC[C@@H]1CN(Cc1ccc3ccccc3n1)C2 | 26.94%
8 | Fc1cccnc1N1CCOCC2(CCCNC2)C1 (centres undefined) | -2.668%
9 | CCC(O)CN1CCN(C(=O)Cc2nc(-c3ccco3)oc2C)CC1 (centres undefined) | -5.833%
10 | O=C(O)C(F)(F)F.c1cnc(NC[C@@H]2CCC[C@@H]3CN(Cc4cccnc4)C[C@@H]32)nc1 | -1.894%
11 | Cc1oncc1C(=O)N1CC[C@H]2[C@H](C[C@@H](CN3CCCC3)N2C)C1.O=C(O)C(F)(F)F.O=C(O)C(F)(F)F | 90.36%
12 | Cc1cc(CN2C[C@@H]3COC[C@]3(CNS(C)(=O)=O)C2)no1.O=C(O)C(F)(F)F | -0.4635%
13 | CNC(=O)[C@@]12CCCN(c3ncccn3)[C@@H]1CN(C)C2.O=C(O)C(F)(F)F | -0.06284%
14 | CCCn1cc(C(=O)NCC(=O)NC2CC2)c(C)n1 | 8.869%
15 | CCC(O)Cn1cc(C2=CCN(Cc3ccc(OC)cc3)CC2)cn1 (centres undefined) | -14.61%
16 | CN(C)C[C@@H]1C[C@@H]2CN(c3ncc(F)cn3)CC[C@@H]2N1C.O=C(O)C(F)(F)F.O=C(O)C(F)(F)F.O=C(O)C(F)(F)F | -18.44%
17 | CN(C)[C@@H]1CN(C(=O)Cc2cccs2)[C@@H]2CCCO[C@H]12.O=C(O)C(F)(F)F | 115.4%
18 | c1cc(COC[C@@]23CCC[C@@H]2CN(C2CCOCC2)C3)ccn1 | 95.49%
19 | COc1cccc(OCC(=O)N2CCCSCC2CN2CCOCC2)c1 (centres undefined) | 8.311%
20 | Cn1cc(CN2C[C@@H]3[C@@H](C2)OCC(=O)N3Cc2ccncc2)cn1 | -7.726%
21 | COCCO[C@@H]1C[C@H]2CN(C(=O)c3ccc(C)nc3)CCN2C1 | -21.72%
22 | COc1cccc(CC(=O)N2CCCSCC2CN2CCCC2)c1 (centres undefined) | 23.31%
23 | CC(C)CCN1CCC2(CNS(=O)(=O)c3cccnc3O2)C1 (centres undefined) | 113.8%
24 | CC(Cc1c(F)cccc1F)NC(=O)NCc1ncnn1C (centres undefined) | 1.27%
25 | Cc1ccc(N2C[C@@H]3CN(Cc4ccoc4)CCO[C@@H]3C2)nn1.O=C(O)C(F)(F)F.O=C(O)C(F)(F)F | -36.31%

Row | SMILES | Percent Effect
26 | O=C(Cc1csc(-c2ccco2)n1)N1CCN(CCO)CC1 | 5.506%
27 | CCc1cc(N2CCC(NC3CN4CCC3CC4)CC2)nc(N(C)C)n1 (centres undefined) | 2.929%
28 | O=C(O)C(F)(F)F.c1cncc(CN2C[C@H]3CCC[C@@H](CNc4cnccn4)[C@H]3C2)c1 | 134.5%
29 | O=C(O)C(F)(F)F.c1cncc(N2CCO[C@H]3CN(CC4CCOC4)C[C@H]32)c1 (some centres undefined) | 94.42%
30 | Cc1nc(CC(=O)N2CCN(C)CC2c2ccccc2)cs1 (centres undefined) | -2.978%
31 | COc1ccc(CCNCc2ccco2)cc1OC | -22.25%
32 | O=C(O)C(F)(F)F.O=C(O)C(F)(F)F.c1ccc(CN2C[C@@H]3COC[C@]3(COCC3CCOCC3)C2)nc1 | 9.184%
33 | Fc1cnc(N2CCO[C@H]3CN(CC4CCCCC4)C[C@H]32)nc1.O=C(O)C(F)(F)F | 110%
34 | Cc1nnc(N2CCNCC2)c(C(N)=O)c1C | -61.72%
35 | O=S1(=O)NCC2(CCN(Cc3ccc(Cl)s3)C2)Oc2ncccc21 (centres undefined) | 120.8%
36 | O=C(O)C(F)(F)F.O=C(O)C(F)(F)F.c1cc(CN2C[C@@H]3COC[C@]3(COCC3CC3)C2)ccn1 | 8.652%
37 | Cc1cccc(-c2ncc(CNC(C)Cc3ncccc3C)cn2)c1 (centres undefined) | -7.429%
38 | O=C(COc1ccc(F)cc1)N1CCCSCC1CN1CCOCC1 (centres undefined) | -0.3394%
39 | O=C(O)C(F)(F)F.O=C(O)C(F)(F)F.O=C(O)C(F)(F)F.c1ccc(CN2CC[C@H]3[C@H]2CCN3c2ncccn2)nc1 | -2.728%
40 | Cc1nc(CN2C[C@@H]3OCCN(c4ncc(F)cn4)[C@@H]3C2)cs1 | -23.28%
41 | Cn1cncc1CN1C[C@@H]2OCCN(c3ncccn3)[C@@H]2C1.O=C(O)C(F)(F)F | -0.0713%
42 | Cc1noc(C)c1CN1CCO[C@H]2CNC[C@H]21.Cl.Cl | -6.613%
43 | CN1C[C@H]2N(c3ncccn3)CCC[C@@]2(C(=O)NCC2CC2)C1.O=C(O)C(F)(F)F | 104.5%
44 | Cc1cccc(CN2C[C@@H](NC(=O)C3CC3)[C@H]3OCCC[C@H]32)n1.O=C(O)C(F)(F)F.O=C(O)C(F)(F)F | -26.04%
45 | O=C1[C@@H]2CCN(CC3CC3)C[C@@H]2OCCN1c1cccnc1 | -19.89%
46 | O=C(Cc1ccc(-n2cccn2)cc1)N1CCN2CCCCC2C1 (centres undefined) | 0.2002%
47 | Cc1cnc(N2CCOC3(CCCN(CC(=O)N(C)C)C3)C2)nc1.O=C(O)C(F)(F)F.O=C(O)C(F)(F)F (centres undefined) | -7.39%
48 | Cc1nc(C2(NCC(=O)NC(=O)NCC(F)(F)F)CCCCC2)no1 | 132.3%
49 | Cl.O=C(C1CCCCC1)N1CC2(CCNCC2)C1 | -23.98%
